Laboratory results taken from PubChem BioAssay (NCATS).
Records with an inconclusive call do not appear. Where a call stands in place of a potency, no number is given. The source made the active and inactive calls. Calls come from the whole dose curve; as a rule, active = well fitted cell-killing curve with a large enough effect; inconclusive = small, poorly fitted or top-dose-only effect, or effect the other way; inactive = flat fitted curve, though single readings scatter.

What follows are compounds tested on HeLa (assay: Primary qHTS to identify gynecologic anti-cancer compounds using libraries of approved drugs and bioactive compounds (AID 1345084; note: nearly all actives have a fitted effect of over 55% in size)). Conditions: Gynecologic cancer cell panel viability, ATPlite luminescence, 48 h; series mostly up to 57.5 µM.
Outline: (§1)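 Measured: luminescence after ATPlite addition (15 min, RT). Exposure: 48 h, 37 C, 5% CO2.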
With NCCCC(N)(C(=O)O)C(F)F (stereo unspecified) the Potency was “inactive”. With COc1c(Cl)cc2c([nH]c3cnccc32)c1NC(=O)c1cccnc1C the Potency was “inactive”. For CCCc1nn(C)c2c(=O)[nH]c(-c3cc(S(=O)(=O)N4CCN(C)CC4)ccc3OCC)nc12, the Potency was “inactive”. CN(C)c1ccc(C2Nc3ccc4ccccc4c3C3=C2C(=O)CC(C)(C)C3)cc1Br (stereo unspecified) was tested, and the Potency was “inactive”. In the case of Cc1ccc(N(CC2=NCCN2)c2cccc(O)c2)cc1, the Potency is reported as “inactive”. For Nc1ccc(S(=O)(=O)Nc2ccnn2-c2ccccc2)cc1, the Potency was “inactive”. With c1ccc([C@H]2CN3CCSC3=N2)cc1 the Potency was “inactive”. With Cc1cn[nH]c1 the Potency was “inactive”. For NC(=O)c1cnccn1, the Potency was “inactive”. In the case of Cn1cc(-c2ccc3nnc(C(F)(F)c4ccc5ncccc5c4)n3n2)cn1, the Potency is reported as “inactive”. For COc1ccc2nc(S(=O)Cc3ncc(C)c(OC)c3C)[nH]c2c1 (stereo unspecified), the Potency was “inactive”. OC(CN1CCC(Cc2ccc(F)cc2)CC1)c1ccc(Cl)cc1 (stereo unspecified) was tested, and the Potency was “inactive”. In the case of CC[C@@H](C)[C@H](NC(=O)[C@H](CC1CCCCC1)NC(=O)c1ccno1)C(=O)N1CCC2(CCc3ccccc32)CC1, the Potency is reported as “inactive”. NNCCc1ccccc1 was tested, and the Potency was “inactive”. With Cc1ccccc1C(OCCN(C)C)c1ccccc1 (stereo unspecified) the Potency was “inactive”. For CCC(C)n1ncn(-c2ccc(N3CCN(c4ccc(OC[C@H]5CO[C@](Cn6cncn6)(c6ccc(Cl)cc6Cl)O5)cc4)CC3)cc2)c1=O (stereo partly specified), the Potency was “inactive”. For CC(C)OC(=O)C1=CN(C(=O)c2ccc(F)c(F)c2)CC(C)(C)c2c1[nH]c1ccccc21, the Potency was “inactive”. With OCCn1cc(-c2cnc3nnn(Cc4ccc5ncccc5c4)c3n2)cn1 the Potency was “inactive”.

What follows are compounds tested on Hek293T in the same assay as above. Conditions: Gynecologic cancer cell panel viability, ATPlite luminescence, 48 h, control line for the selectivity index; series mostly up to 57.5 µM.
Outline: as §1
For NCCCC(N)(C(=O)O)C(F)F (stereo unspecified), the Potency was “inactive”. COc1c(Cl)cc2c([nH]c3cnccc32)c1NC(=O)c1cccnc1C was tested, and the Potency was “inactive”. For CCCc1nn(C)c2c(=O)[nH]c(-c3cc(S(=O)(=O)N4CCN(C)CC4)ccc3OCC)nc12, the Potency was “inactive”. With CN(C)c1ccc(C2Nc3ccc4ccccc4c3C3=C2C(=O)CC(C)(C)C3)cc1Br (stereo unspecified) the Potency was “inactive”. For Cc1ccc(N(CC2=NCCN2)c2cccc(O)c2)cc1, the Potency was “inactive”. Nc1ccc(S(=O)(=O)Nc2ccnn2-c2ccccc2)cc1 was tested, and the Potency was “inactive”. With c1ccc([C@H]2CN3CCSC3=N2)cc1 the Potency was “inactive”. With Cc1cn[nH]c1 the Potency was “inactive”. With NC(=O)c1cnccn1 the Potency was “inactive”. With Cn1cc(-c2ccc3nnc(C(F)(F)c4ccc5ncccc5c4)n3n2)cn1 the Potency was “inactive”. COc1ccc2nc(S(=O)Cc3ncc(C)c(OC)c3C)[nH]c2c1 (stereo unspecified) was tested, and the Potency was “inactive”. In the case of OC(CN1CCC(Cc2ccc(F)cc2)CC1)c1ccc(Cl)cc1 (stereo unspecified), the Potency is reported as “inactive”. In the case of CC[C@@H](C)[C@H](NC(=O)[C@H](CC1CCCCC1)NC(=O)c1ccno1)C(=O)N1CCC2(CCc3ccccc32)CC1, the Potency is reported as “inactive”. NNCCc1ccccc1 was tested, and the Potency was “inactive”. With Cc1ccccc1C(OCCN(C)C)c1ccccc1 (stereo unspecified) the Potency was “inactive”. CCC(C)n1ncn(-c2ccc(N3CCN(c4ccc(OC[C@H]5CO[C@](Cn6cncn6)(c6ccc(Cl)cc6Cl)O5)cc4)CC3)cc2)c1=O (stereo partly specified) was tested, and the Potency was “inactive”. For CC(C)OC(=O)C1=CN(C(=O)c2ccc(F)c(F)c2)CC(C)(C)c2c1[nH]c1ccccc21, the Potency was “inactive”. OCCn1cc(-c2cnc3nnn(Cc4ccc5ncccc5c4)c3n2)cn1 was tested, and the Potency was “inactive”.

Each compound was assayed on JEG-3 in the same assay as above. Conditions: Gynecologic cancer cell panel viability, ATPlite luminescence, 48 h; series mostly up to 57.5 µM.
Outline: as §1
With NCCCC(N)(C(=O)O)C(F)F (stereo unspecified) the Potency was “inactive”. For COc1c(Cl)cc2c([nH]c3cnccc32)c1NC(=O)c1cccnc1C, the Potency was “inactive”. For CCCc1nn(C)c2c(=O)[nH]c(-c3cc(S(=O)(=O)N4CCN(C)CC4)ccc3OCC)nc12, the Potency was “inactive”. With CN(C)c1ccc(C2Nc3ccc4ccccc4c3C3=C2C(=O)CC(C)(C)C3)cc1Br (stereo unspecified) the Potency was “inactive”. In the case of Cc1ccc(N(CC2=NCCN2)c2cccc(O)c2)cc1, the Potency is reported as “inactive”. With Nc1ccc(S(=O)(=O)Nc2ccnn2-c2ccccc2)cc1 the Potency was “inactive”. c1ccc([C@H]2CN3CCSC3=N2)cc1 was tested, and the Potency was “inactive”. In the case of Cc1cn[nH]c1, the Potency is reported as “inactive”. For NC(=O)c1cnccn1, the Potency was “inactive”. Cn1cc(-c2ccc3nnc(C(F)(F)c4ccc5ncccc5c4)n3n2)cn1 was tested, and the Potency was “inactive”. In the case of COc1ccc2nc(S(=O)Cc3ncc(C)c(OC)c3C)[nH]c2c1 (stereo unspecified), the Potency is reported as “inactive”. OC(CN1CCC(Cc2ccc(F)cc2)CC1)c1ccc(Cl)cc1 (stereo unspecified) was tested, and the Potency was “inactive”. With CC[C@@H](C)[C@H](NC(=O)[C@H](CC1CCCCC1)NC(=O)c1ccno1)C(=O)N1CCC2(CCc3ccccc32)CC1 the Potency was “inactive”. NNCCc1ccccc1 was tested, and the Potency was “inactive”. In the case of Cc1ccccc1C(OCCN(C)C)c1ccccc1 (stereo unspecified), the Potency is reported as “inactive”. CCC(C)n1ncn(-c2ccc(N3CCN(c4ccc(OC[C@H]5CO[C@](Cn6cncn6)(c6ccc(Cl)cc6Cl)O5)cc4)CC3)cc2)c1=O (stereo partly specified) was tested, and the Potency was “inactive”. With CC(C)OC(=O)C1=CN(C(=O)c2ccc(F)c(F)c2)CC(C)(C)c2c1[nH]c1ccccc21 the Potency was “inactive”. In the case of OCCn1cc(-c2cnc3nnn(Cc4ccc5ncccc5c4)c3n2)cn1, the Potency is reported as “inactive”.

What follows are compounds tested on OV90 in the same assay as above. Conditions: Gynecologic cancer cell panel viability, ATPlite luminescence, 48 h; series mostly up to 57.5 µM.
Outline: as §1
For NCCCC(N)(C(=O)O)C(F)F (stereo unspecified), the Potency was “inactive”. COc1c(Cl)cc2c([nH]c3cnccc32)c1NC(=O)c1cccnc1C was tested, and the Potency was “inactive”. In the case of CCCc1nn(C)c2c(=O)[nH]c(-c3cc(S(=O)(=O)N4CCN(C)CC4)ccc3OCC)nc12, the Potency is reported as “inactive”. In the case of CN(C)c1ccc(C2Nc3ccc4ccccc4c3C3=C2C(=O)CC(C)(C)C3)cc1Br (stereo unspecified), the Potency is reported as “inactive”. Cc1ccc(N(CC2=NCCN2)c2cccc(O)c2)cc1 was tested, and the Potency was “inactive”. With Nc1ccc(S(=O)(=O)Nc2ccnn2-c2ccccc2)cc1 the Potency was “inactive”. For c1ccc([C@H]2CN3CCSC3=N2)cc1, the Potency was “inactive”. Cc1cn[nH]c1 was tested, and the Potency was “inactive”. NC(=O)c1cnccn1 was tested, and the Potency was “inactive”. In the case of Cn1cc(-c2ccc3nnc(C(F)(F)c4ccc5ncccc5c4)n3n2)cn1, the Potency is reported as “inactive”. For COc1ccc2nc(S(=O)Cc3ncc(C)c(OC)c3C)[nH]c2c1 (stereo unspecified), the Potency was “inactive”. With OC(CN1CCC(Cc2ccc(F)cc2)CC1)c1ccc(Cl)cc1 (stereo unspecified) the Potency was “inactive”. CC[C@@H](C)[C@H](NC(=O)[C@H](CC1CCCCC1)NC(=O)c1ccno1)C(=O)N1CCC2(CCc3ccccc32)CC1 was tested, and the Potency was “inactive”. In the case of NNCCc1ccccc1, the Potency is reported as “inactive”. For CCC(C)n1ncn(-c2ccc(N3CCN(c4ccc(OC[C@H]5CO[C@](Cn6cncn6)(c6ccc(Cl)cc6Cl)O5)cc4)CC3)cc2)c1=O (stereo partly specified), the Potency was “inactive”. For CC(C)OC(=O)C1=CN(C(=O)c2ccc(F)c(F)c2)CC(C)(C)c2c1[nH]c1ccccc21, the Potency was “inactive”. OCCn1cc(-c2cnc3nnn(Cc4ccc5ncccc5c4)c3n2)cn1 was tested, and the Potency was “inactive”.
